The panel holds about 83,000 compounds, 20% with a hit somewhere; the sample as a whole holds those more often.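 Interpretation: 100, growth as untreated; towards 0, rising growth inhibition; 0, no net growth; 0 to -100, cell death. Compounds scoring below 10 were considered active.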 A number with no mark means an inactive call. Active and inactive are the calls of the source.

For the assay, the system named is COLO 205 colon. The assay can be described thus: NCI-60 one-dose screen, 48 h (100 = growth as untreated, 0 = no growth, -100 = all killed). Conditions: 10 µM unless noted.
Turning to `CCCCC[C@H]1C/C=C2/C(=O)C(Cl)=C[C@@H]2C/C=C\CCCC(=O)O[C@@H](CCCCC)C/C=C2/C(=O)C(Cl)=C[C@@H]2C/C=C\CCCC(=O)O1`, the growth is -76.4% (active).

Consider `O=C1CNCCN1`, for which the growth was 122%.

As for `COc1ccc2c3c(c4ccccc4cc13)C(=O)N(CCN(C)CCN)C2=O`, the growth is -82.7% (active).

Turning to `CCN(CC)CCCCCNc1cc(OC(=O)c2ccccc2)cc2cccnc12`, the growth was 17.3%.

For the compound `CC(=O)OC(C)COc1ccc(-c2ccccc2)cc1` (centres undefined), the growth is 104%.

For `COc1ccc(CCN2C(=O)C(C)(C)SC2=S)cc1OC`, the growth is 111%.

For the compound `c1ccc2[nH]c(-c3cc(-c4ccc5c(c4)OCO5)n[nH]3)nc2c1`, the growth was 70.3%.

In the case of `Cn1cc(-c2csc(-c3cn(CCCN4CCCCC4)c4ccccc34)n2)c2cccnc21`, the growth is -80% (active).

For the compound `COC(=O)[C@]12CC[C@@H](C)[C@H](C)[C@@H]1C1=CC[C@@H]3[C@@]4(C)C[C@@H](O)[C@H](O)[C@@](C)(CO)C4=CC[C@@]3(C)[C@]1(C)CC2`, the growth was -76.7% (active).

For the compound `CC1(n2nnnc2N2CCCN(c3ncccc3N)CC2)CCC1`, the growth was 111%.

Consider `C=C1CC[C@@H](C(=O)OC)Cc2nc(C)ccc21`, for which the growth is 117%.

`Clc1cc(Cl)cc(Nc2ccc3c(OCCCN4CCOCC4)cccc3n2)c1`: the growth is -53.4% (active).

For `Cc1ccc(-c2ccc(/C=C(\C#N)c3nc(-c4ccco4)cs3)o2)cc1`, the growth was 99.1%.

For `CCSc1ncnc2c1ncn2C1OC(CO)C(O)C1O` (centres undefined), the growth was 20.8%.

As to `CCN(CC)C(=O)CCCCCn1c2ccccc2c2c3c(c4c5ccccc5[nH]c4c21)C(=O)N(O)C3=O`, the growth is -7.19% (active).

Turning to `N#C/C(=C\c1ccc(-c2ccccc2)o1)c1nc(-c2ccco2)cs1`, the growth is 104%.

Take `C/C(=N\Nc1cc(C)c2cc(C)ccc2n1)c1ccccn1`: the growth was -99.9% (active).

In the case of `O=C1c2ccccc2NC(c2cn(-c3ccccc3)nc2-c2cccs2)N1Cc1ccccc1` (centres undefined), the growth was 93.5%.

As for `C[C@]12CC[C@@H]3c4ccc(O)cc4CC[C@H]3[C@@H]1C[C@H](O)[C@@H]2O`, the growth is 102%.

As for `CC(=O)n1c(/C(C#N)=C/c2ccc(N(C)C)cc2)cc2ccccc21`, the growth was 16.5%.

Regarding `Fc1ccc2[nH]cc(-c3nc(-c4c[nH]c5ncccc45)cs3)c2c1`, the growth was 45.1%.

As to `S=c1[nH]nc2ccccn12`, the growth is 118%.

As to `N#Cc1c(-c2ccc(O)cc2)c2c(N)nn(-c3ccccc3)c2[nH]c1=O`, the growth was 122%.

In the case of `COc1ccc(OC)c(-c2c(C#N)c(-c3ccco3)nc3c2c(-c2ccccc2)nn3-c2ccccc2)c1`, the growth is 119%.

These data come from PubChem BioAssay (NCI).
